Screens from PubChem.
HT1080-NT tox – kills 2HG-producing HT-1080-NT fibrosarcoma cells | 1.6% of 360,000 active | HT-1080-NT fibrosarcoma viability, CellTiter-Glo ATP luminescence, 48 h | Potency, µM (series often up to 46.1 µM), usual class: cytotoxic;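 note: NT is the 2HG producing partner of a matched IDH1 knockdown line; nearly all actives have a fitted effect of over 55% in size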
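Viability by CellTiter-Glo luminescence after 48 h compound exposure at 37C of HT-1080-NT cells (750/well, RPMI, 5% FBS). % activity scaled between DMSO wells and medium-only wells, then curve-fitted and categorized by curve class.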
HT1080 IDH1KD tx – toxicity to HT-1080 IDH1 knockdown cells (counter line); 2% of 360,000 active; Potency, µM (highest dose often 46.1 µM), hits mostly cytotoxic; HT-1080 IDH1 knockdown viability, ATP luminescence, 48 h
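% activity derives from luminescence (CellTiter-Glo), normalised to DMSO and no-cell wells. HT-1080-IDH1KD cells, 750/well, had 48 h compound exposure at 37 °C.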
KB-3-1 cytotox – kills parental KB-3-1 adenocarcinoma cells. KB-3-1 viability, CellTiter-Glo ATP luminescence, 72 h. Potency, µM (top dose mostly 46.1 µM), usual class: cytotoxic. 1.4% of 400,000 active. AID 1347075; note: nearly all actives have a fitted effect of over 60% in size
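Multi-concentration cytotoxicity screen in KB-3-1 cells grown in DMEM lacking phenol red with 10% FBS. After 72 h at 37 °C with compound, ATP-dependent luminescence was recorded.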
KB-V1 cytotox – kills drug-selected multidrug resistant KB-V1 cells; KB-V1 MDR cells viability, CellTiter-Glo, 72 h; Potency, µM (doses to about 46.1 µM), hits mostly cytotoxic; 3.4% of 400,000 active; AID 1347076; note: nearly all actives have a fitted effect of over 60% in size
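Drug-selected KB-V1 cells, grown in DMEM lacking phenol red with 10% FBS, receive compound titrations; after three days at 37 degrees C, surviving cell ATP is quantified by CellTiter-Glo luminescence and responses normalized and curve-fitted.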
Hits are given with their value; 0 = inactive; ? = inconclusive; - = no result given. Compounds with a hit are over-represented: about 5.7% of the library has one in this group of screens. Calls come from the whole dose curve; as a rule, active = well fitted curve in the direction sought with a large enough effect; inconclusive = small, poorly fitted or top-dose-only effect, or another doubt; inactive = no such curve, though single readings can be large; an effect the other way counts as inactive or inconclusive.

SMILES	HT1080-NT tox	HT1080 IDH1KD tx	KB-3-1 cytotox	KB-V1 cytotox
CCOc1cc(CNC(=O)c2ccc3nc(CCc4ccccc4)oc3c2)ccc1OC	-	-	0	0
Cc1ccc(OCC(=O)c2cc(C)n(-c3ccccc3)c2C)c([N+](=O)[O-])n1	0	0	8.2µM	21µM
COc1cccc(NC(=O)Cn2c(=O)n(-c3ccccc3)c(=O)c3oc4ccccc4c32)c1	?	?	?	21µM
O=C(CCN1CCN(Cc2ccccc2)CC1)Nc1ccc(OCc2ccccc2)cc1	0	0	?	2.6µM
O=S(=O)(c1ccc(Cl)cc1)c1nnn2c1nc(N1CCCCC1)c1sccc12	-	-	0	0
CCOC(=O)CCc1c(C)c2cc3c(c(C)c2oc1=O)OCN(CCc1ccccc1OC)C3	-	-	0	?
Cc1ccc(S(=O)(=O)N2CC3C(=O)C[C@@H](c4ccccc4)N(S(=O)(=O)c4ccccc4Cl)C3CC2c2ccccc2)cc1 (some centres not stated)	0	0	0	0
CC1CCC(C(C)C)C(OC(=O)C[n+]2cccc(C(N)=O)c2)C1 (configuration not stated)	0	0	?	0
CCN(CC)S(=O)(=O)c1ccc2c(c1)c(=O)c(C(=O)NCc1cccs1)cn2C	0	0	0	6.51µM
CCOc1ccc(NC(=O)Cn2cc(C(=O)c3ccc(F)cc3)c(=O)c3cc4c(cc32)OCCO4)cc1	-	-	0	0
COC(=O)CN1C(=O)Nc2ccc(Br)cc2C1c1ccccc1Cl (configuration not stated)	?	?	?	0
CCCCN(C)c1ncnc2c1cnn2-c1cccc(Cl)c1	-	-	0	0
O=C1C=CC(=C(c2ccc(O)cc2)c2ccc(O)cc2)C=C1	9.2µM	12µM	5.8µM	?
C=CC(=O)N1C/C(=C/c2ccc(Cl)cc2)C(=O)/C(=C\c2ccc(Cl)cc2)C1	5.8µM	2.91µM	?	0
Cc1cc(C(=O)NNC(=O)CCN2CCN(c3ccccc3)CC2)c2ccccc2n1	0	0	?	0
COc1ccc(C(=O)CN2C(=O)N(c3ccc(C(C)=O)cc3)S(=O)(=O)c3ccccc32)cc1	-	-	0	?
CO/N=C/NC(=O)NOCc1ncc(C(F)(F)F)cc1Cl	0	0	0	0
CCOc1ccc(-c2cc3c(=O)n(Cc4nc(-c5ccc(OC)cc5OC)oc4C)ccn3n2)cc1Cl	-	-	0	0
O=[N+]([O-])c1ccc(O)c(/C=N\N=C2c3ccccc3-c3ccccc32)c1	0	0	8.2µM	13µM
O=C1OCC2=C1C(c1cccc(Cl)c1)CC(=O)N2c1ccc(C(F)(F)F)cc1 (configuration not stated)	-	-	0	0
COc1ccc(-c2nc(-c3ccc4c(c3)OCO4)[nH]c2-c2ccc(OC)cc2)cc1	18µM	?	0	21µM
Cc1ccc(Nc2ncc(C(=O)N3CCN(c4cccc(Cl)c4)CC3)c3ccccc23)cc1Cl	-	-	0	0
Cc1ccc(S(=O)(=O)Nc2ccc(Br)cc2/C=N/n2cnnc2)cc1	13µM	?	0	0
Cc1nn(-c2ccccc2)c2c1C(O)n1c(nc3ccccc31)S2 (configuration not stated)	0	0	0	18.4µM
COc1ccc(CC(=O)OCC(=O)Nc2cc(Cl)ccc2C)cc1	0	0	0	0
SMILES	HT1080-NT tox	HT1080 IDH1KD tx	KB-3-1 cytotox	KB-V1 cytotox
O=C(Nc1nc(-c2cc(Cl)sc2Cl)cs1)c1ccc(Br)s1	0	0	20.6µM	?
CCOC(=O)C1C(=O)C=C(/C=C/c2ccccc2)CC1c1ccc(Cl)cc1 (configuration not stated)	0	0	0	16.4µM
CCN1c2ccccc2-c2nc(SCC(=O)NCc3ccc(C)cc3)ncc2S1(=O)=O	-	-	0	0
CN(C(=O)COc1ccccc1C(=O)Nc1ccccc1)c1ccccc1	-	-	0	0
CC(C)C[C@H](NC(=O)c1nc[nH]c1C(=O)N[C@@H](CCCCNC(=O)OC(C)(C)C)C(=O)OC(C)(C)C)C(=O)OC(C)(C)C	?	?	16µM	?
Cc1cccc(NC(=O)c2ccccc2-c2ccccc2)c1	0	0	0	0
Cc1ccc(C)c(NC(=O)c2cc(=O)c3ccccc3o2)c1	0	0	0	14.6µM
O=C(Nc1ccc(C(=O)N2CCN(c3ccccc3F)CC2)cc1)c1nsc2ccccc12	-	-	0	0
O=C(Nc1ccc(NC(=O)c2ccccn2)cc1)C(=O)Nc1ccc2c(c1)OCCO2	0	0	0	0
N/C(=N\OC(=O)c1cccc2ccccc12)c1ccccn1	?	25.9µM	0	0
Cc1nnc(SC(C)C(=O)NC2CCCc3ccccc32)n1-c1ccccc1 (configuration not stated)	0	0	?	?
Cc1cnc(NC(=O)c2cc(S(=O)(=O)N(C)C)ccc2N2CCCC2)s1	0	0	20.6µM	?
CCN1CCc2c(sc(NC(=O)c3ccc(S(=O)(=O)N4CCCC(C)C4)cc3)c2C(=O)OC)C1 (configuration not stated)	-	-	0	0
CCc1ccc(NC(=O)C2CCCN2S(=O)(=O)c2ccc3c(c2)CCCC(=O)N3)cc1 (configuration not stated)	-	-	0	0
COc1ccc(CNC(=O)C2Cc3c(-c4ccc5c(c4)OCO5)ccnc3O2)cc1OC (configuration not stated)	?	?	20.6µM	9.2µM
COc1ccc(N(Cc2ccccc2)C(=O)c2ccccc2[N+](=O)[O-])cc1	0	0	?	15µM
Cc1cccc(C)c1OC(=O)CSc1nnc(CNC(=O)c2ccccc2)o1	-	-	0	0
O=C(CCCn1c(=O)[nH]c2cc(Cl)ccc2c1=O)NC1CCCCCC1	0	0	0	21µM
Cc1cccc(CNC(=O)c2sc(=O)n(Cc3ccc(S(C)(=O)=O)cc3)c2C)c1	0	?	?	14.6µM
CCCCC[C@H](C)N1C[C@H](COCc2ccccc2)Oc2cc(N3CC[C@H](O)C3)ccc2S1(=O)=O	?	?	0	0
CCC1CCCCN1c1nc(-c2cccc(OC)c2O)nc2ccccc12 (configuration not stated)	0	0	0	0
